DT40 TDP1 CPT: growth inhibition of DT40 Tdp1-/-;hTDP1 cells with camptothecin (screen for TDP1 inhibitors); AID 686979; Potency, µM (titrated, usually from 46.2 µM), for the others: top-dose activity change, negative = growth inhibition, actives largely listed as inhibitors; chicken DT40 Tdp1-/-;hTDP1 cells + 20 nM CPT, ATP luminescence, 48 h; 12% of 420,000 active; note: potency is the fitted concentration of half-maximal effect; nearly all actives have a fitted effect of over 55% in size
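Cell growth measured by CellTiter-Glo luminescence after a minimum 48 h, 37 C compound exposure with 20 nM CPT in Tdp1-knockout DT40 cells stably expressing hTDP1, seeded 400/well; qHTS titration format.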
TDP1 cell noCPT: qHTS for Inhibitors of human tyrosyl-DNA phosphodiesterase 1 (TDP1): qHTS in cells in absence of CPT; 15% of 420,000 active; Potency, µM (top dose mostly 46.2 µM), for inactives: top-dose activity change, negative = growth inhibition, hits mostly inhibitors; DT40 Tdp1-/- hTDP1 cells, no CPT, ATP luminescence, 48 h; note: potency is the fitted concentration of half-maximal effect; nearly all actives have a fitted effect of over 55% in size
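Stably hTDP1-transfected Tdp1-null chicken DT40 cells were treated with library compounds minus camptothecin and grown for at least 48 hr at 37 °C, after which cellular ATP was quantified by luminescence.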
HT1080-NT tox: kills 2HG-producing HT-1080-NT fibrosarcoma cells; HT-1080-NT fibrosarcoma viability, CellTiter-Glo ATP luminescence, 48 h; Potency, µM (series often up to 46.1 µM), for inactives: at the highest dose activity, negative = less viability, hits mostly cytotoxic; 1.6% of 360,000 active;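 note: NT is the 2HG producing partner of a matched IDH1 knockdown line; potency is the fitted concentration of half-maximal effect; 0% = DMSO-treated cells and -100% = media-only wells without cells; nearly all actives have a fitted effect of over 55% in size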
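Viability of the 2HG-overproducing fibrosarcoma line after 48 hours of compound exposure at 37 degrees C was determined by luminescence with CellTiter-Glo, and concentration-effect curves were then fitted and categorized.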
HT1080 IDH1KD tx: HT-1080 IDH1 knockdown cell toxicity (counter line) | HT-1080 IDH1 knockdown viability, ATP luminescence, 48 h | Potency, µM (doses to about 46.1 µM), for the others: at the highest dose activity, negative = toxicity, most hits filed as cytotoxic | 2% of 360,000 active | AID 686971;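 note: potency is the fitted concentration of half-maximal effect; 0% = DMSO wells and -100% = cell-free medium wells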
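Assay cells: HT-1080 with IDH1 knockdown, 750 per well, RPMI/5% FBS. Exposure: 48 h at 37 °C following 2 h pre-incubation. Read: CellTiter-Glo luminescence; fitted concentration-response, curve class assigned.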
IL1B secr inh: blocks inflammasome-driven IL-1 beta release. 4.7% of 360,000 active. activity change, % at 57.5 µM. THP-1 LPS/ATP IL-1B secretion, AlphaLISA, 16 h; active compounds read low; in the data active = activity change below about -50%; inconclusive = mostly about -30% to -49%
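THP-1 cells pretreated 1 hr with compounds (up to 57.5 uM final), then stimulated with LPS (250 ng/mL final) plus ATP (1.25 mM final); secreted IL-1B measured by AlphaLISA after 16 hr, decreased signal indicating inhibition.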
Starred values were filed as active, the others as inactive; ? = inconclusive; · = no result given; [ ] = another dose, or the depositor's remark. Most compounds without a hit are left out; they make up all but 19% or so of the library. Unless noted, calls come from the whole dose curve; as a rule, active = well fitted curve in the direction sought with a large enough effect; inconclusive = small, poorly fitted or top-dose-only effect, or another doubt; inactive = no such curve, though single readings can be large; an effect the other way counts as inactive or inconclusive. Unless noted, % is set by controls: 0 for no effect and ±100 for the full control effect.

SMILES	DT40 TDP1 CPT	TDP1 cell noCPT	HT1080-NT tox	HT1080 IDH1KD tx	IL1B secr inh
Cc1ccc(S(=O)(=O)N2C[C@H]3n4c(=O)ccc(=O)n4C[C@H](OC(=O)NCc4ccccc4)[C@@]3(O)C2)cc1	?	26µM*	?	?	0
FC(F)(F)c1ccccc1-c1ccc2nncn2c1	-20%	-13%	?	3%	4
Cc1cccc(OCCC(=O)Nc2ccc(S(=O)(=O)N3CCCC3)cc2)c1	?	?	-3%	-13%	-20
O=C(COC(=O)c1cccs1)NC12CC3CC(CC(C3)C1)C2	17%	-3%	13%	4%	-1
COC(=O)c1ncn(C2OC(COC(C)=O)C(OC(C)=O)C2OC(C)=O)n1 (configuration not stated)	6%	-1%	6%	0%	17
COC(=O)[C@]12CCCCC=C1N(CCc1ccc(OC)c(OC)c1)C(=O)[C@H](CC(=O)NCc1ccccc1)C2	?	21µM*	8%	4%	2
Cc1ccc(S(=O)(=O)c2ccc([N+](=O)[O-])cn2)cc1	0.46µM*	0.52µM*	2.6µM*	4.6µM*	-105*
COc1ccc(N2CC(c3nc(-c4ccccc4C)no3)CC2=O)cc1Cl (configuration not stated)	-22%	-22%	·	·	·
Cc1cc(/C=C2/NC(=O)N(c3ccccc3)C2=O)c(C)n1-c1cccnc1	26µM*	?	-2%	-9%	-83*
CN1CCc2c(sc(NC(=O)c3ccco3)c2C(N)=O)C1	13%	-1%	11%	9%	0
Fc1ccc(Nc2nc(NCc3ccccc3)nc3ccsc23)cc1	8.2µM*	9.2µM*	21µM*	-25%	?
CC1CN(C(=O)c2ccc(COc3ccc4ccccc4c3)o2)CC(C)O1 (configuration not stated)	?	?	0%	-14%	0
CC(C)(C)C1CCc2c(sc(NC(=O)c3cccs3)c2C(=O)N2CCCCC2)C1 (configuration not stated)	?	?	-21%	?	-8
O=C(NCCNC(=O)c1ccc(-c2cccc(Cl)c2)o1)c1cnccn1	?	?	-8%	0%	-12
Cc1cc(C)c(C)c(S(=O)(=O)N2CCC(C(=O)NC3=NCCS3)CC2)c1C	-2%	-26%	-5%	4%	-23
O=S(=O)(Nc1ccc(-c2ccc(N3CCCC3)nn2)cc1)c1cc(F)ccc1F	?	-46%	·	·	·
C/C(N)=C(/C#N)C(=O)COC(=O)Cc1coc2cc(C)ccc12	2%	1%	-2%	4%	16
COc1ccc(CN2CC(=O)N(c3cc(Cl)ccc3C)C2=S)cc1OC	?	?	7%	0%	-22
Cc1ccc(N(CC2CO2)S(=O)(=O)c2ccccc2[N+](=O)[O-])cc1 (configuration not stated)	-29%	?	?	-24%	3
C#CCOCCOCCOCCNc1nc(N2CCOCC2)nc(N2CCN(C(=O)CCCCCCCCCCNC(=O)[C@@H]([C@H](C)O)n3cc(C)nn3)CC2)n1	?	16µM*	-8%	1%	0
CC(=O)N1CCn2c3c(c4cc(C)ccc42)CCCC31 (configuration not stated)	-6%	-24%	8%	10%	-11
Cc1cc(F)ccc1-c1cc(C(=O)NCC2CCCCC2)[nH]n1	21µM*	?	-8%	-3%	?
COc1ccc(-c2cc(C(=O)Nc3nc4c(C)cccc4s3)c3ccccc3n2)cc1OC	16µM*	21µM*	-9%	?	-3
O=C(CC1N=C2c3ccccc3N=C(SCc3ccccc3Cl)N2C1=O)NC1CCCCC1 (configuration not stated)	9.2µM*	12µM*	·	·	·
CC1(C)Cc2c(c(N3CCOCC3)nc3sc(C(=O)Nc4cccc(Cl)c4)c(N)c23)CO1	18µM*	?	1%	14%	-10
SMILES	DT40 TDP1 CPT	TDP1 cell noCPT	HT1080-NT tox	HT1080 IDH1KD tx	IL1B secr inh
COc1ccc(-n2nc(C(=O)NCC(=O)N3CCN(c4ccccc4)CC3)c3ccccc3c2=O)c(OC)c1	?	?	5%	2%	-1
O=C(O)c1ccc(N2C(=O)CC(N3CCN(c4cccc(Cl)c4)CC3)C2=O)cc1 (configuration not stated)	-27%	3.3µM*	15%	7%	18
CN(C(=O)COC(=O)CNC(=O)c1sc2ccccc2c1Cl)c1ccccc1	-21%	-8%	10%	3%	13
Cc1nc2c(C)cccc2c2c1CCN2c1ccccc1F	15µM*	21µM*	-8%	?	-76*
COC(=O)[C@@H]1[C@@H]2C[C@H]3c4[nH]c5ccccc5c4CCN3C[C@@H]2CC[C@@H]1O	?	-13%	·	·	·
CCc1ccccc1NC(=O)CN1C(=O)COc2ccc(S(=O)(=O)Nc3ccccc3)cc21	18µM*	26µM*	·	·	·
CCNC(=S)Nc1scc(-c2ccccc2)c1C(=O)OCC	?	23µM*	-29%	-29%	9
O=C(CSc1nnc(NC(=O)c2c(F)cccc2F)s1)NC1CC1	8%	-3%	-15%	0%	9
C=CCn1c2ccccc2c2n[nH]c(=S)nc21	-15%	?	0%	-2%	10
COC(=O)N1[C@H](C)C=C[C@]1(Cc1ccccc1)C(=O)OC	-13%	-5%	8%	5%	-3
Cc1cccc(C)c1NC(=O)CSc1nc(-c2cccs2)cc(C(F)(F)F)n1	15µM*	18µM*	·	·	·
CCOC(=O)C1C(=O)C=C(c2ccc(C)cc2)CC1c1ccc([N+](=O)[O-])cc1 (configuration not stated)	?	13µM*	1%	5%	4
O=C1C=CC(=O)N1c1ccc2c(c1)Cc1cc(F)ccc1-2	1.6µM*	2.1µM*	23%	-8%	-64*
COc1ccc2oc(-c3ccc(C)c(NC(=O)COc4cc(C)cc(C)c4)c3)nc2c1	7.3µM*	5.2µM*	·	·	·
O=C(Cc1csc(NC(=O)c2ccccc2)n1)NO	?	-13%	?	?	-58*
Cc1ccc(Cn2nc(C)c(NC(=O)c3cc(-c4ccco4)on3)c2C)cc1	?	?	-2%	?	8
COC(=O)C1=C(C)N(Cc2ccccc2)C(=NCc2cccc(C(F)(F)F)c2)N[C@H]1c1cccc(C(F)(F)F)c1	3.3µM*	3.7µM*	?	?	-101*
COc1ccc(N2C(=O)[C@H]3[C@@H](C2=O)C2c4ccccc4C=NN2[C@H]3C(=O)C(C)(C)C)cc1 (some centres not stated)	5%	-27%	7%	6%	15
COc1cc(-c2cc(NC(C)=O)c3ncc(-c4ccc(C(C)=O)cc4)n3c2)cc(OC)c1OC	29µM*	?	-29%	?	-64*
CCN1C(=O)[C@H]2[C@@H](c3ccc(-c4ccc(C(C)=O)cc4)cc3)N3CCCC[C@@]3(C(=O)OC)[C@H]2C1=O	?	12µM*	2%	4%	-20
CC(C)n1nnnc1C1c2ccccc2C(=O)N1C1CC1 (configuration not stated)	-14%	-4%	-2%	4%	12
Cc1c(Cl)cccc1NC(=O)Nc1ccccc1C(N)=O	4.1µM*	6.5µM*	-11%	-1%	-7
COc1ccc(-c2nc(CCNS(=O)(=O)c3ccc4c(c3)OCCO4)cs2)cc1	18µM*	16µM*	-15%	-5%	8
O=C(O)C1C2CCC(C2)C1C(=O)Nc1cccc([N+](=O)[O-])c1 (configuration not stated)	7%	-1%	4%	-11%	9
CCOc1ccc2[nH]c(=O)c(CN(Cc3ccco3)C(=O)c3ccc(Br)cc3)cc2c1	?	3.3µM*	-13%	-9%	2

Screening data (PubChem BioAssay)
